JMJD2A Tudor: inhibitors of human JMJD2A Tudor domain. AlphaScreen JMJD2A-Tudor / H3K4me3 peptide binding. O75164. 4.4% of 390,000 active. Potency, µM (top dose mostly 114 µM), inactives show at the top dose activity change, negative = inhibition, hits mostly inhibitors; also: % is scaled to controls: 0 for no effect and ±100 for the full control effect; nearly all actives have a fitted effect of over 50% in size
HP1b binding inh: blocks HP1-beta chromodomain binding to methylated histone tails | AlphaScreen HP1-beta / biotin-H3K9me3 peptide binding | 0.56% of 390,000 active | P83916 | Potency, µM (top dose mostly 114 µM), inactives show at the highest dose activity change, negative = inhibition, most hits filed as inhibitors; also: nearly all actives have a fitted effect of over 70% in size
Target sequence (P83916 whole entry, looked up): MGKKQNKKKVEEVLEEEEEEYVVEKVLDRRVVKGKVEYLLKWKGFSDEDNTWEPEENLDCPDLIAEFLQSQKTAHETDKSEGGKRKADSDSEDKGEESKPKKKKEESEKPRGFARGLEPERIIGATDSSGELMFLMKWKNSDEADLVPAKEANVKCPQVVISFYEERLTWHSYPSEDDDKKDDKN
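Compound inhibition of the preformed complex between 50 nM HP1-beta and 50 nM biotinylated H3K9me3 peptide was read by AlphaScreen. Buffer was PBS pH 7.4 with 0.01% Tween-20. Incubations ran 30 min at room temperature, with 10 ug/mL donor/acceptor beads.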
G9a block: blocks human histone lysine methyltransferase G9a; Q96KQ7; AID 504332; 8.8% of 350,000 active; G9a H3K9 monomethylation, AlphaScreen, 2 h; Potency, µM (doses to about 102 µM), without a hit: at the highest dose activity, negative = inhibition, most hits filed as inhibitors; also: % is scaled to controls: 0 for no effect and ±100 for the full control effect; nearly all actives have a fitted effect of over 75% in size
Target sequence (Q96KQ7 913-1193 limits assumed): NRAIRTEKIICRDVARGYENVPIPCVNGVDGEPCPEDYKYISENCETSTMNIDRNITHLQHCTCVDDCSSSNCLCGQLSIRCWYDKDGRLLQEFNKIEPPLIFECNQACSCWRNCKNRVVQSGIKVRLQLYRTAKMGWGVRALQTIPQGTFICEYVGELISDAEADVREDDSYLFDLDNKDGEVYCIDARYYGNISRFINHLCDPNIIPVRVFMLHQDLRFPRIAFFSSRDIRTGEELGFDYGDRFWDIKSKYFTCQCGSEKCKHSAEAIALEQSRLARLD
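Readings reflect AlphaScreen signal from monomethyl-H3K9 antibody detection. HMT at 20 nM; substrate b-H3K9 500 nM; cofactor SAM 20 uM; 2 h RT reaction; compounds tested as titrations in qHTS with 15 min preincubation.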
Sfp inh: inhibitors of Bacillus subtilis Sfp phosphopantetheinyl transferase; 3.5% of 310,000 active; AID 1490; Potency, µM, for the others: largest response in the series, negative = inhibition, usual class: inhibitors; Biochemical Sfp PPTase activity, qHTS; Q9F4F7;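 also: the enzyme is Sfp with the accession as filed and its product quenches rhodamine fluorescence; 0% = enzyme reaction without inhibitor and -100% = no enzyme wells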
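Compounds were incubated with enzyme (final 15 nM) for 15 min at room temperature before substrate addition started the reaction. Fluorescence at 525 nm excitation, 598 nm emission was recorded immediately and after 30 minutes.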
BAZ2B block: blocks human BAZ2B; Q9UIF8; AlphaScreen BAZ2B-H3K14Ac peptide displacement; Potency, µM (series often up to 114 µM), for inactives: at the highest dose activity change, negative = inhibition, most hits filed as inhibitors; 4.4% of 360,000 active; also: % is scaled to controls: 0 for no effect and ±100 for the full control effect; nearly all actives have a fitted effect of over 60% in size
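Multi-concentration screen (max 110 uM) measuring displacement of acetylated histone H3 peptide from BAZ2B by AlphaScreen, using 50 nM protein, 50 nM peptide and 10 ug/mL streptavidin donor plus Ni-chelate acceptor beads.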
The depositor's hits bear a star; [ ] = another dose, or the depositor's remark. Shown are actives, neighbours in structure and some others; about 12% of the full set was active somewhere. Calls follow the shape of the dose curve; as a rule, active = well fitted curve in the direction sought with a large enough effect; inconclusive = small, poorly fitted or top-dose-only effect, or another doubt; inactive = no such curve, though single readings can be large; an effect the other way counts as inactive or inconclusive. Potency is read from the fitted curve at half-maximal effect.

How did CCCOc1ccc(N2C(=O)CC(NCCNc3ccc(S(=O)(=O)CC)cc3)C2=O)cc1 (stereo not drawn) do in these assays?
JMJD2A Tudor: 2%; HP1b binding inh: 36%; G9a block: inconclusive; Sfp inh: 8%; BAZ2B block: -8%

What do the screens show for `COC(=O)c1cc(OC)c(OC)cc1NC(=S)N1CCN(c2ccccn2)CC1`?
JMJD2A Tudor: -11%; HP1b binding inh: 11%; G9a block: -5%; Sfp inh: 0%; BAZ2B block: inconclusive

How did CC(NC1=CC(=O)c2cccnc2C1=O)C(O)c1ccccc1 (stereo not drawn) do in these assays?
JMJD2A Tudor: 56µM*; HP1b binding inh: -18%

Results for COc1cccc(CNCC(=O)N2C(C)CCCC2C)c1 (stereo not drawn) ?
JMJD2A Tudor: 3.5µM*; HP1b binding inh: inconclusive; G9a block: 13µM*; Sfp inh: -11%; BAZ2B block: 50µM*

How did Cc1ccc(-c2nn3c(C)nnc3s2)cc1NC(=O)c1ccc(Br)o1 do in these assays?
JMJD2A Tudor: 4%; HP1b binding inh: 54%; G9a block: inconclusive; Sfp inh: -3%; BAZ2B block: 4%

What do the screens show for `C#CCn1cnc2c(cnn2-c2ccc(C)c(C)c2)c1=O`?
JMJD2A Tudor: 1%; HP1b binding inh: 39%; Sfp inh: -15%; BAZ2B block: 9%

How did Oc1c(Br)cc(Br)cc1CNc1cccc2cccnc12 do in these assays?
JMJD2A Tudor: inconclusive; HP1b binding inh: -16%; Sfp inh: 40µM*; BAZ2B block: inconclusive

What do the screens show for `S=c1nc(NCCc2ccccc2Cl)c2ccccc2[nH]1`?
JMJD2A Tudor: -18%; HP1b binding inh: 17%; G9a block: -3%; Sfp inh: -2%; BAZ2B block: 6%

Results for CN1CCCN(CC(O)COCc2cccs2)CC1 (stereo not drawn) ?
JMJD2A Tudor: -12%; HP1b binding inh: 21%; G9a block: 40µM*; Sfp inh: 13%; BAZ2B block: 12%

What do the screens show for `CC(C)(C)c1ccc(NC(=O)c2ccsc2)cc1`?
JMJD2A Tudor: 11%; HP1b binding inh: 35%; G9a block: 24%; Sfp inh: 79µM*; BAZ2B block: 0%

How did Cc1cc(C)c2c(N)c(C(=O)NCc3ccco3)sc2n1 do in these assays?
JMJD2A Tudor: -12%; HP1b binding inh: 30%; G9a block: 10µM*; Sfp inh: -9%; BAZ2B block: -2%

How did CCn1c(/C=C/c2c[nH]c3ccccc23)nc2ccccc2c1=O do in these assays?
JMJD2A Tudor: 56µM*; HP1b binding inh: -3%; G9a block: 2%; Sfp inh: 12%; BAZ2B block: -5%

Results for O=C(O)c1cc(O)ccc1O ?
JMJD2A Tudor: -14%; HP1b binding inh: 88%

Results for COc1ccc(CNc2ccc3c(c2)ncn3-c2ccccc2OC)cc1 ?
JMJD2A Tudor: 28µM*; HP1b binding inh: inconclusive; G9a block: inconclusive; Sfp inh: -15%; BAZ2B block: 40µM*

What do the screens show for `COc1ccc(-n2c(NC(=O)c3ccco3)c(C#N)c3nc4ccccc4nc32)cc1`?
JMJD2A Tudor: -22%[57.1 µM]; HP1b binding inh: 66%; G9a block: -7%[59 µM]; Sfp inh: 35µM*; BAZ2B block: 6%

Results for Cc1c(S(=O)(=O)c2ccccn2)c(N)n(Cc2ccccc2Cl)c1C ?
JMJD2A Tudor: -31%; HP1b binding inh: 10%; Sfp inh: -15%; BAZ2B block: inconclusive

What do the screens show for `O=C(O/N=C(\c1ccccc1)c1ccccn1)c1ccc(Cl)c(Cl)c1`?
JMJD2A Tudor: -17%; HP1b binding inh: 46%; G9a block: 3.5µM*; Sfp inh: 2%; BAZ2B block: 0%

How did Cc1nn(-c2ccccc2)c(OC(=O)c2cccs2)c1S(=O)(=O)c1ccc([N+](=O)[O-])cc1 do in these assays?
JMJD2A Tudor: inconclusive; HP1b binding inh: 13%; G9a block: inconclusive; Sfp inh: 17%; BAZ2B block: 79µM*

What do the screens show for `C[C@@H](NC(=O)Cn1ccc(N)nc1=O)c1cccc2ccccc12`?
JMJD2A Tudor: -13%; HP1b binding inh: 24%; G9a block: -1%[2.33 µM]; BAZ2B block: 12%

How did N#CCn1c(Cc2ccccc2)nc2ccccc2c1=O do in these assays?
JMJD2A Tudor: 0%; HP1b binding inh: 32%; G9a block: 29%[59 µM]; Sfp inh: 18%; BAZ2B block: 0%

Results for C#CCOCCOCCOCCNc1nc(N2CCN(C(=O)C([C@@H](C)O)n3cc([C@@H](N)CCCCN)nn3)CC2)nc(N2CCN(C(=O)[C@H](CCCCN)n3cc([C@@H](N)CC(N)=O)nn3)CC2)n1 (stereo partly drawn) ?
JMJD2A Tudor: 79µM*; HP1b binding inh: 13%

Results for CCOC(=O)CN1CC23C=CC(O2)C(C(=O)Nc2ccc4c(c2)OCO4)C3C1=O (stereo not drawn) ?
JMJD2A Tudor: -6%; HP1b binding inh: 31%; G9a block: -4%; Sfp inh: 12%; BAZ2B block: 6%

What do the screens show for `C=CCn1c(=N)n(CC(O)COc2ccccc2OC)c2ccccc21` (stereo not drawn)?
JMJD2A Tudor: -14%; HP1b binding inh: 30%; G9a block: -12%; Sfp inh: 22%; BAZ2B block: 6%

Results for CCn1c(SCC(=O)NC(C)(C)C)nnc1-c1ccoc1C ?
JMJD2A Tudor: -4%; HP1b binding inh: 32%; G9a block: -6%[59 µM]; Sfp inh: 12%; BAZ2B block: 6%

Results for COc1ccc(C(=O)N2CCN(Cc3ccc(OC)c(OC)c3)CC2)cc1 ?
JMJD2A Tudor: 3.2µM*; HP1b binding inh: inconclusive; G9a block: inconclusive; Sfp inh: -12%; BAZ2B block: inconclusive

Results for CC1CN(Cc2c(O)ccc3c(=O)c(-c4ccccc4)coc23)CC(C)O1 (stereo not drawn) ?
JMJD2A Tudor: -4%; HP1b binding inh: 19%; G9a block: -9%; Sfp inh: 13%; BAZ2B block: -9%

Results for COc1cccc(NC(=S)NNC(=O)C(C)n2nc(C)c([N+](=O)[O-])c2C)c1 (stereo not drawn) ?
JMJD2A Tudor: -6%; HP1b binding inh: 19%; G9a block: 40µM*; Sfp inh: 21%; BAZ2B block: -4%[57.1 µM]

How did O=C(O)CCc1ccc(-c2ccc(Cl)cc2)n1CCC(=O)O do in these assays?
JMJD2A Tudor: -36%; HP1b binding inh: 31%; G9a block: 1%[59 µM]; Sfp inh: -14%; BAZ2B block: -38%

Results for CC(C)C(NS(=O)(=O)c1cccc2nsnc12)C(=O)Nc1nccs1 (stereo not drawn) ?
JMJD2A Tudor: -4%; HP1b binding inh: 18%; Sfp inh: 14%; BAZ2B block: 4%
